Reference: PMC8384837, “Expanding the binding specificity for RNA recognition by a PUF domain”

Assays:
Assay in all cases: yeast three-hybrid, YBZ-1, SC-Leu-His + 0.5 mM 3-AT, 4 days
Conditions in all cases: tags: N-Gal4 AD-HA kept; label: inside an RPR1-promoter hybrid RNA with tandem MS2 sites; ssRNA
PUM1 PUF domain R7-VRR = PUM1 PUF domain R7-VRR (Homo sapiens, UniProt Q14671 828-1176, S1079V;N1080R;E1083R)
In short: (§1)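 The interaction score is the log change in how often each variant appears, from input to selection. Frequencies came from PCR-amplified, Illumina-sequenced repeat regions of Pumilio-1 PUF domain libraries grown in strain YBZ-1 (LexA–MS2 coat fusion, HIS3 reporter) alongside matching RNA elements. Input plates were SC-Leu and selection plates were SC-Leu-His + 0.5 mM 3-AT, each for four days, and the log2 calculation used a pseudocount of 1 where a variant was absent.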

PUM1 PUF domain R2-RKS = PUM1 PUF domain R2-RKS (Homo sapiens, UniProt Q14671 828-1176, N899R;Y900K;Q903S)
In short: as §1

PUM1 PUF domain R4-EYL = PUM1 PUF domain R4-EYL (Homo sapiens, UniProt Q14671 828-1176, N971E;H972Y;Q975L)
In short: as §1

PUM1 PUF domain R3-IYV = PUM1 PUF domain R3-IYV (Homo sapiens, UniProt Q14671 828-1176, C935I;R936Y;Q939V)
In short: as §1

PUM1 PUF domain R8-RHR = PUM1 PUF domain R8-RHR (Homo sapiens, UniProt Q14671 828-1176, N1122R;Y1123H;Q1126R)
In short: as §1

PUM1 PUF domain R8-RMR = PUM1 PUF domain R8-RMR (Homo sapiens, UniProt Q14671 828-1176, N1122R;Y1123M;Q1126R)
In short: as §1

PUM1 PUF domain R5-DHN = PUM1 PUF domain R5-DHN (Homo sapiens, UniProt Q14671 828-1176, C1007D;R1008H;Q1011N)
In short: as §1

PUM1 PUF domain R8-RHA = PUM1 PUF domain R8-RHA (Homo sapiens, UniProt Q14671 828-1176, N1122R;Y1123H;Q1126A)
In short: as §1

PUM1 PUF domain R4-SRT = PUM1 PUF domain R4-SRT (Homo sapiens, UniProt Q14671 828-1176, N971S;H972R;Q975T)
In short: as §1

PUM1 PUF domain R1-QTK = PUM1 PUF domain R1-QTK (Homo sapiens, UniProt Q14671 828-1176, S863Q;R864T;Q867K)
In short: as §1

PUM1 PUF domain R1-RFQ = PUM1 PUF domain R1-RFQ (Homo sapiens, UniProt Q14671 828-1176, S863R;R864F)
In short: as §1

PUM1 PUF domain R2-CWP = PUM1 PUF domain R2-CWP (Homo sapiens, UniProt Q14671 828-1176, N899C;Y900W;Q903P)
In short: as §1

Sequence of PUM1 PUF domain R4-EYL (Q14671 828-1176 N971E/H972Y/Q975L): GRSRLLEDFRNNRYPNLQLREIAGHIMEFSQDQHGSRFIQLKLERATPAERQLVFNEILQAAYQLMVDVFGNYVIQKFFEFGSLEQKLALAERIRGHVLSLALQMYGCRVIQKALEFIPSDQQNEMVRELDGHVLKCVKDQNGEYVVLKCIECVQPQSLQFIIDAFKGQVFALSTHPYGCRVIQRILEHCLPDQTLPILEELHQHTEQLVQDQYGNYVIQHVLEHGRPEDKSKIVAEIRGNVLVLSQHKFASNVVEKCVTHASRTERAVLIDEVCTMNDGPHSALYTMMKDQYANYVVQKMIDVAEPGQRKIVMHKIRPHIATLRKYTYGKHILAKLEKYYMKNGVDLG
Sequence of PUM1 PUF domain R4-SRT (Q14671 828-1176 N971S/H972R/Q975T): as the sequence (Q14671 828-1176 N971E/H972Y/Q975L) above, with E144S, Y145R, L148T counted along it
Sequence of PUM1 PUF domain R2-RKS (Q14671 828-1176 N899R/Y900K/Q903S): as the sequence (Q14671 828-1176 N971E/H972Y/Q975L) above, with N72R, Y73K, Q76S, E144N, Y145H, L148Q counted along it
Sequence of PUM1 PUF domain R1-QTK (Q14671 828-1176 S863Q/R864T/Q867K): as the sequence (Q14671 828-1176 N971E/H972Y/Q975L) above, with S36Q, R37T, Q40K, E144N, Y145H, L148Q counted along it
Sequence of PUM1 PUF domain R3-IYV (Q14671 828-1176 C935I/R936Y/Q939V): as the sequence (Q14671 828-1176 N971E/H972Y/Q975L) above, with C108I, R109Y, Q112V, E144N, Y145H, L148Q counted along it
Sequence of PUM1 PUF domain R8-RHA (Q14671 828-1176 N1122R/Y1123H/Q1126A): as the sequence (Q14671 828-1176 N971E/H972Y/Q975L) above, with E144N, Y145H, L148Q, N295R, Y296H, Q299A counted along it
Sequence of PUM1 PUF domain R1-RFQ (Q14671 828-1176 S863R/R864F): as the sequence (Q14671 828-1176 N971E/H972Y/Q975L) above, with S36R, R37F, E144N, Y145H, L148Q counted along it
Sequence of PUM1 PUF domain R2-CWP (Q14671 828-1176 N899C/Y900W/Q903P): as the sequence (Q14671 828-1176 N971E/H972Y/Q975L) above, with N72C, Y73W, Q76P, E144N, Y145H, L148Q counted along it
Sequence of PUM1 PUF domain R8-RMR (Q14671 828-1176 N1122R/Y1123M/Q1126R): as the sequence (Q14671 828-1176 N971E/H972Y/Q975L) above, with E144N, Y145H, L148Q, N295R, Y296M, Q299R counted along it
Sequence of PUM1 PUF domain R8-RHR (Q14671 828-1176 N1122R/Y1123H/Q1126R): as the sequence (Q14671 828-1176 N971E/H972Y/Q975L) above, with E144N, Y145H, L148Q, N295R, Y296H, Q299R counted along it

## GGCUAGAACUAGUGGAUCCCCCGGCGCCCGGCGGCUCGAGCCCGGGUAAGUUUAAAUAGUCUGCAUGCCGCCGGGCGCCAUGCCUGCAGGUCGACUCUAGAAAACAUG
PUM1 PUF domain R7-VRR
  binding signal: 2.18 log2 enrichment (interaction score)

## GGCUAGAACUAGUGGAUCCCCCGGCGCCCGGCGGCUCGAGCCCGGGUAAGUGUAAACAGUCUGCAUGCCGCCGGGCGCCAUGCCUGCAGGUCGACUCUAGAAAACAUG
PUM1 PUF domain R2-RKS
  binding signal: 0.34 log2 enrichment (interaction score)

## GGCUAGAACUAGUGGAUCCCCCGGCGCCCGGCGGCUCGAGCCCGGGUAAGUGUAAAUAGUCUGCAUGCCGCCGGGCGCCAUGCCUGCAGGUCGACUCUAGAAAACAUG
PUM1 PUF domain R4-EYL
  binding signal: 4.64 log2 enrichment (interaction score)
PUM1 PUF domain R3-IYV
  binding signal: 2.65 log2 enrichment (interaction score)
PUM1 PUF domain R8-RHR
  binding signal: 5.61 log2 enrichment (interaction score)
PUM1 PUF domain R8-RMR
  binding signal: 1.55 log2 enrichment (interaction score)
PUM1 PUF domain R5-DHN
  binding signal: 3.41 log2 enrichment (interaction score)
PUM1 PUF domain R8-RHA
  binding signal: 3.38 log2 enrichment (interaction score)
PUM1 PUF domain R4-SRT
  binding signal: 3.46 log2 enrichment (interaction score)

## GGCUAGAACUAGUGGAUCCCCCGGCGCCCGGCGGCUCGAGCCCGGGUAAGUGUAUAUAGUCUGCAUGCCGCCGGGCGCCAUGCCUGCAGGUCGACUCUAGAAAACAUG
PUM1 PUF domain R4-EYL
  binding signal: 3.34 log2 enrichment (interaction score)
PUM1 PUF domain R4-SRT
  binding signal: 2.14 log2 enrichment (interaction score)

## GGCUAGAACUAGUGGAUCCCCCGGCGCCCGGCGGCUCGAGCCCGGGUAAGUGUAAAGAGUCUGCAUGCCGCCGGGCGCCAUGCCUGCAGGUCGACUCUAGAAAACAUG
PUM1 PUF domain R2-RKS
  binding signal: 4.33 log2 enrichment (interaction score)

## GGCUAGAACUAGUGGAUCCCCCGGCGCCCGGCGGCUCGAGCCCGGGUAAGUGUAAAUCGUCUGCAUGCCGCCGGGCGCCAUGCCUGCAGGUCGACUCUAGAAAACAUG
PUM1 PUF domain R1-QTK
  binding signal: 2.31 log2 enrichment (interaction score)
PUM1 PUF domain R1-RFQ
  binding signal: 5.82 log2 enrichment (interaction score)

## GGCUAGAACUAGUGGAUCCCCCGGCGCCCGGCGGCUCGAGCCCGGGUAAGUGUGAAUAGUCUGCAUGCCGCCGGGCGCCAUGCCUGCAGGUCGACUCUAGAAAACAUG
PUM1 PUF domain R5-DHN
  binding signal: 2.35 log2 enrichment (interaction score)

## GGCUAGAACUAGUGGAUCCCCCGGCGCCCGGCGGCUCGAGCCCGGGUAAGUGUAAAAAGUCUGCAUGCCGCCGGGCGCCAUGCCUGCAGGUCGACUCUAGAAAACAUG
PUM1 PUF domain R2-CWP
  binding signal: 6.72 log2 enrichment (interaction score)
